Laboratory results reported in article PMC4336329 (PLoS ONE, 2015).
About 2,200 (0.71%) of roughly 310,000 compounds showed an effect of 50% or more. The effect is printed as a negative number. For the sample, strong results were picked, then their nearest neighbours and some compounds at random.

What follows are molecules tested against human ether-à-go-go-related gene (hERG) potassium channel (human, UniProt Q12809) (assay: primary screen, population patch clamp on CHO cells stably expressing hERG; higher = less effect of the substance).
human ether-à-go-go-related gene (hERG) potassium channel, sequence (Q12809 whole entry, looked up): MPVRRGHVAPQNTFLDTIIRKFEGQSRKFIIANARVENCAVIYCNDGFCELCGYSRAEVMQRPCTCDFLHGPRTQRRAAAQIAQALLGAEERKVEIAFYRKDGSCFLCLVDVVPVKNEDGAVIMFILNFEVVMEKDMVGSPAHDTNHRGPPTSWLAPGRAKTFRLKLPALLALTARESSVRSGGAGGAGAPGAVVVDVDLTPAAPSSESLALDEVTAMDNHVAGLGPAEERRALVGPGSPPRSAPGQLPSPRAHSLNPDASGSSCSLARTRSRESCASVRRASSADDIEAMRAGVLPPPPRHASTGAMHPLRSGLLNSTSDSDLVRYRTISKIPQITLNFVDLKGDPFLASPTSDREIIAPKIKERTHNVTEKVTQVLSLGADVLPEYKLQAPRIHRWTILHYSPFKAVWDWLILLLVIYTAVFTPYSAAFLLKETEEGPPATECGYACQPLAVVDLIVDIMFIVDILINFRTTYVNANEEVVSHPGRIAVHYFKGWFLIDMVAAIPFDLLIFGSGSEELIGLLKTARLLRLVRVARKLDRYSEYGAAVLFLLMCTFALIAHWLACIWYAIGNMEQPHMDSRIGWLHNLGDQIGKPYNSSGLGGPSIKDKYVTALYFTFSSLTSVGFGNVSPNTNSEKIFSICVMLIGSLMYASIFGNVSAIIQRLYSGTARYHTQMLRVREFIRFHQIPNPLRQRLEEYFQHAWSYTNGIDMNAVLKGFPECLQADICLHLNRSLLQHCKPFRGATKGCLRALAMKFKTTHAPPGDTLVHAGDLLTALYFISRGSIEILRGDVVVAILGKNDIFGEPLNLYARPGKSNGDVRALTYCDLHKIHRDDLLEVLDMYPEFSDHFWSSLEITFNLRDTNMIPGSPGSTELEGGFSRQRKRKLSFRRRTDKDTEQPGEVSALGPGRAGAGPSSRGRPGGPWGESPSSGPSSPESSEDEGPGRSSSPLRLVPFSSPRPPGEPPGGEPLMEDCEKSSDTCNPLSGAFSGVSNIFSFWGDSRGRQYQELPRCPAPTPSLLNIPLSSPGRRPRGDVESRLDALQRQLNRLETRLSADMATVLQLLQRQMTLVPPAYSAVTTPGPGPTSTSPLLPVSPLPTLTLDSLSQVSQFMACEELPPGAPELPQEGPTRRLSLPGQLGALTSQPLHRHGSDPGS
With `Cc1nc2nc(C)c(CCC(=O)N3CCc4ccccc43)c(C)n2n1` the “hERG current change (%, negative = inhibition) at 1uM” value was -36.3%.
In the case of `Cc1ccc(S(=O)(=O)N2CCCCC2)cc1C(=O)N(CCc1ccccc1)Cc1ccccc1`, the “hERG current change (%, negative = inhibition) at 1uM” value is reported as 12.2%.
With `CN(C)Cc1c(O)ccc2occ(C(=O)c3ccc(F)cc3)c12` the “hERG current change (%, negative = inhibition) at 1uM” value was -57.5%.
With `O=C(N/N=C/c1cc([N+](=O)[O-])cc([N+](=O)[O-])c1O)C(O)(c1ccccc1)c1ccccc1` the “hERG current change (%, negative = inhibition) at 1uM” value was 0.978%.
`COc1ccc(OC)c(C(O)c2nc3ccccc3n2C(C)C)c1` (stereo not drawn) was tested, and the “hERG current change (%, negative = inhibition) at 1uM” value was 12.9%.
With `Cc1cc(C)c(S(=O)(=O)NCc2ccncc2)c(C)c1` the “hERG current change (%, negative = inhibition) at 1uM” value was 5.64%.
For `N#Cc1ccc(CSc2nnc(-c3cccnc3)n2-c2ccccc2)cc1`, the “hERG current change (%, negative = inhibition) at 1uM” value was -26.5%.
For `COc1ccc(NC(=O)C(c2ccccc2)N(C)C(=O)c2ccc(=O)[nH]c2)cc1` (stereo not drawn), the “hERG current change (%, negative = inhibition) at 1uM” value was 16.6%.
For `CC1CCN(CCCNC(=O)c2ccc(CSCc3cccc(Cl)c3)o2)CC1`, the “hERG current change (%, negative = inhibition) at 1uM” value was -62.4%.
In the case of `O=C(NCc1ccccc1)c1onc(CSc2ccc(F)cc2)c1C(=O)NCc1ccccc1`, the “hERG current change (%, negative = inhibition) at 1uM” value is reported as 5.63%.
With `O=C(NCCN1CCOCC1)/C(=C\c1ccc(F)cc1)NC(=O)c1ccccc1` the “hERG current change (%, negative = inhibition) at 1uM” value was -51.7%.
With `O=C(c1ccccc1F)N1CCN(c2ccc([N+](=O)[O-])c3cccnc23)CC1` the “hERG current change (%, negative = inhibition) at 1uM” value was -13.2%.
With `CCNC(=O)c1ccc(NC(=O)CC2SC(N3CCCCC3)=NC2=O)cc1` (stereo not drawn) the “hERG current change (%, negative = inhibition) at 1uM” value was -1.11%.
In the case of `Cn1c(CSCc2ccccc2)nnc1SCC(=O)Nc1nccs1`, the “hERG current change (%, negative = inhibition) at 1uM” value is reported as -17.6%.
With `O=C(NCCCO)/C(=C/c1ccc(-c2cccc([N+](=O)[O-])c2)o1)NC(=O)c1ccccc1` the “hERG current change (%, negative = inhibition) at 1uM” value was -4.53%.
In the case of `CCN1CCN(c2oc(COc3ccc(-c4ccccc4)cc3)nc2C#N)CC1`, the “hERG current change (%, negative = inhibition) at 1uM” value is reported as 10.1%.
`Cc1cnc(C(=O)NNC(=O)c2ccc(Br)cc2)cn1` was tested, and the “hERG current change (%, negative = inhibition) at 1uM” value was 2.55%.
For `CCCCN(CCCC)CC(O)COc1ccc(Br)cc1` (stereo not drawn), the “hERG current change (%, negative = inhibition) at 1uM” value was -43.6%.
In the case of `CCOC(=O)N1CCC(N2CCCC(C(=O)c3cc(F)ccc3OC)C2)CC1` (stereo not drawn), the “hERG current change (%, negative = inhibition) at 1uM” value is reported as -52.2%.
`CCCOc1cccc(C(=O)N(Cc2ccco2)C2CCS(=O)(=O)C2)c1` (stereo not drawn) was tested, and the “hERG current change (%, negative = inhibition) at 1uM” value was 3.56%.
With `CCCCCn1c(CN2CCN(Cc3ccccc3)CC2)nc2c1c(=O)[nH]c(=O)n2C` the “hERG current change (%, negative = inhibition) at 1uM” value was -72.5%.
For `NC(=O)COC(=O)c1ccc2c(c1)C(=O)N(Cc1ccco1)C2=O`, the “hERG current change (%, negative = inhibition) at 1uM” value was 9.91%.
For `Cc1cc(N2CCN(c3ccccc3)CC2)n2ncnc2n1`, the “hERG current change (%, negative = inhibition) at 1uM” value was -7.73%.
With `CC1CCN(CCc2nc3cc(NS(=O)(=O)c4ccc(F)cc4)ccc3n2C)CC1` the “hERG current change (%, negative = inhibition) at 1uM” value was -54.8%.
For `CCn1nccc1C(=O)Nc1cc(Cl)ccc1Cl`, the “hERG current change (%, negative = inhibition) at 1uM” value was 0.897%.
In the case of `CCN(CC(=O)NCc1ccc(Cl)cc1)C(=O)/C=C/c1ccccc1`, the “hERG current change (%, negative = inhibition) at 1uM” value is reported as -1.79%.
In the case of `c1ccc2c(NCCCN3CCOCC3)c3ccccc3nc2c1`, the “hERG current change (%, negative = inhibition) at 1uM” value is reported as -54.2%.
With `CCOC(=O)c1oc2ccccc2c1NC(=O)COc1ccc(F)cc1` the “hERG current change (%, negative = inhibition) at 1uM” value was 12.4%.
For `CS(=O)(=O)Nc1ccc(C(=O)Nc2ccccc2C(=O)NCc2ccco2)cc1`, the “hERG current change (%, negative = inhibition) at 1uM” value was -58%.
`COc1cc(NC(=O)CCN2CCN(C/C=C/c3ccccc3)CC2)cc(OC)c1` was tested, and the “hERG current change (%, negative = inhibition) at 1uM” value was -36.8%.
In the case of `COc1ccc(C(=O)C2CCCN(Cc3ccc(C)s3)C2)cc1OC` (stereo not drawn), the “hERG current change (%, negative = inhibition) at 1uM” value is reported as -32.5%.
For `COc1ccc(CCNC(=O)c2c(O)c3cccc4c3n(c2=O)CC4)cc1OC`, the “hERG current change (%, negative = inhibition) at 1uM” value was -6.66%.
In the case of `CCOC(=O)C1(CCc2ccccc2)CCN(Cc2ccn[nH]2)CC1`, the “hERG current change (%, negative = inhibition) at 1uM” value is reported as -43.8%.
With `CCOC(=O)c1cnc2c(C(=O)OC)cccc2c1NCc1cccnc1` the “hERG current change (%, negative = inhibition) at 1uM” value was -55.5%.
With `COc1ccc2c(c1)C(NC(C)=O)C(=O)N2CCc1ccccc1` (stereo not drawn) the “hERG current change (%, negative = inhibition) at 1uM” value was 3.02%.
`O=C(c1cccs1)N1CCCC(N2CCN(c3cccc(C(F)(F)F)c3)CC2)C1` (stereo not drawn) was tested, and the “hERG current change (%, negative = inhibition) at 1uM” value was -8.83%.
`COc1ccc(CCN(C)Cc2ccc(OCc3ccccc3)c(OC)c2)cc1OC` was tested, and the “hERG current change (%, negative = inhibition) at 1uM” value was -42.9%.
For `COc1ccccc1CCNCc1ccc(OC)c(OCc2ccccc2)c1`, the “hERG current change (%, negative = inhibition) at 1uM” value was -29.4%.
With `Cc1ccc(NC(=O)CCc2ccc(C)o2)cc1` the “hERG current change (%, negative = inhibition) at 1uM” value was 7.21%.
With `COC(=O)c1ccc(NC(=S)NC(=O)c2cc(-c3ccccc3)nc3ccccc23)cc1` the “hERG current change (%, negative = inhibition) at 1uM” value was 9.36%.
For `CN(c1ccc(C(=O)NCCSCc2ccc(Cl)cc2)cc1)S(=O)(=O)c1ccccc1`, the “hERG current change (%, negative = inhibition) at 1uM” value was 14.1%.
In the case of `COC(=O)C1=C(O)C(C(=O)OC)C(c2ccc(C)cc2)C(C#N)(C#N)C1c1ccc(C)cc1` (stereo not drawn), the “hERG current change (%, negative = inhibition) at 1uM” value is reported as 6.75%.
With `Cc1ccccc1CN1CCN(CC(=O)NC(C)c2ccccc2)CC1` (stereo not drawn) the “hERG current change (%, negative = inhibition) at 1uM” value was 3.82%.
For `Cc1[nH]nc(NCCO)c1[N+](=O)[O-]`, the “hERG current change (%, negative = inhibition) at 1uM” value was -3.88%.
`CCN(CC)S(=O)(=O)c1ccc(/C=C/C(=O)OCC(=O)NNC(=O)c2ccc(OC)cc2)cc1` was tested, and the “hERG current change (%, negative = inhibition) at 1uM” value was 9.94%.
For `CCCC(=O)Nc1nc2ccc(NC(=O)c3ccccc3F)cc2s1`, the “hERG current change (%, negative = inhibition) at 1uM” value was 14.1%.
`O=C(O)C(=O)O.O=C(c1ccccc1)c1ccc(OCCCN2CCCC2)cc1` was tested, and the “hERG current change (%, negative = inhibition) at 1uM” value was -29.9%.
For `O=C(NCCCn1ccnc1)/C(=C/c1ccc(F)cc1)NC(=O)c1ccccc1`, the “hERG current change (%, negative = inhibition) at 1uM” value was -72.2%.
`Cc1ccccc1OCCC(=O)Nc1ccc(F)c(Cl)c1` was tested, and the “hERG current change (%, negative = inhibition) at 1uM” value was 13.7%.
`c1ccc(-c2nc(NCCCN3CCOCC3)c3ccccc3n2)cc1` was tested, and the “hERG current change (%, negative = inhibition) at 1uM” value was 3.18%.
In the case of `CCOCCCn1c(=NC(=O)c2cccnc2)c(C(=O)OCC)cc2c(=O)n3ccccc3nc21`, the “hERG current change (%, negative = inhibition) at 1uM” value is reported as -67.8%.
For `Cc1cc(C)cc(N(C(=O)CCC(=O)Nc2ccccn2)C(C(=O)NC(C)C)c2ccc(O)cc2)c1` (stereo not drawn), the “hERG current change (%, negative = inhibition) at 1uM” value was 1.99%.
With `Cc1onc(-c2ccccc2)c1C(=O)OCc1nnc(-c2ccccc2)o1` the “hERG current change (%, negative = inhibition) at 1uM” value was 5.73%.
With `CC(C)Cn1c(N2CCN(C(=O)c3cccs3)CC2)nc2ccccc21` the “hERG current change (%, negative = inhibition) at 1uM” value was -74.7%.
In the case of `COc1ccccc1Nc1nc(N)nc(CN2CCN(c3ccccc3)CC2)n1`, the “hERG current change (%, negative = inhibition) at 1uM” value is reported as -3.16%.
In the case of `OCCC1CN(C2CCC2)CCN1Cc1ccc(F)c(F)c1` (stereo not drawn), the “hERG current change (%, negative = inhibition) at 1uM” value is reported as 12.1%.
`Cc1cnc(C(=O)NC2CC(C)(C)Cc3c2cnn3-c2cccc(F)c2)cn1` (stereo not drawn) was tested, and the “hERG current change (%, negative = inhibition) at 1uM” value was 3.82%.
